Results filed as inconclusive are left out. Activity calls are given as the source filed them. Calls follow the shape of the dose curve; as a rule, active = well fitted curve in the direction sought with a large enough effect in the repeat runs; inconclusive = weak or mixed curves; inactive = no such curve, though single readings can be large; an effect the other way counts as inactive or inconclusive.
Key:
[1] = Human pregnane X receptor (PXR) small molecule agonists, qHTS cell viability counter screen (AID 1346977); also: nearly all actives have a fitted effect of over 50% in size
In short: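 PXR-Luc HepG2 cells (2,000/well, 5% charcoal-stripped FBS) preincubated 5 hr, then exposed to compounds 24 hr at 37 C. Viability read in the same wells by CellTiter-Fluor fluorescence, reagent added at 23 hr, 1 hr incubation.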

[2] = Caspase-3/7 induction in HepG2 cells by small molecules, qHTS assay (AID 1346978); also: nearly all actives have a fitted effect of over 15% in size
In short: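 Wild-type HepG2 cells, 2,000/well, settled 5 hr at 37 C and 5% CO2, then compound-treated for 17 hr; caspase-3/7 activity read by luminescent Caspase-Glo 3/7 after 30 min at room temperature.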

[3] = Caspase-3/7 induction in CHO-K1 cells by small molecules, qHTS cell viability counter screen (AID 1346979); also: nearly all actives have a fitted effect of over 35% in size; also: potency is read from the fitted curve at half-maximal effect
In short: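 Wild-type CHO-K1 cells (1,500/well) treated with compound after 5 h plating; after 16 h at 37C, viability read as CellTiter-Fluor fluorescence following 1 h reagent incubation, in the same wells as the caspase read.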

[4] = Caspase-3/7 induction in HepG2 cells by small molecules, qHTS cell viability counter screen (AID 1346981); also: series mostly up to about 92 µM; nearly all actives have a fitted effect of over 30% in size
In short: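 Steps: seed 2,000 HepG2 cells per well; incubate 5 hr at 37 C; pin-add compounds in DMSO; incubate 16 hr; add CellTiter-Fluor; after 1 hr at 37 C and 5% CO2, read fluorescence.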

[5] = biological target: Nuclear receptor subfamily 1 group I member 2 (Homo sapiens) (UniProt O75469); assay: Human pregnane X receptor (PXR) small molecule agonists, qHTS assay (AID 1346982); also: nearly all actives have a fitted effect of over 35% in size
Sequence of Nuclear receptor subfamily 1 group I member 2 (Homo sapiens) (O75469 whole entry, looked up): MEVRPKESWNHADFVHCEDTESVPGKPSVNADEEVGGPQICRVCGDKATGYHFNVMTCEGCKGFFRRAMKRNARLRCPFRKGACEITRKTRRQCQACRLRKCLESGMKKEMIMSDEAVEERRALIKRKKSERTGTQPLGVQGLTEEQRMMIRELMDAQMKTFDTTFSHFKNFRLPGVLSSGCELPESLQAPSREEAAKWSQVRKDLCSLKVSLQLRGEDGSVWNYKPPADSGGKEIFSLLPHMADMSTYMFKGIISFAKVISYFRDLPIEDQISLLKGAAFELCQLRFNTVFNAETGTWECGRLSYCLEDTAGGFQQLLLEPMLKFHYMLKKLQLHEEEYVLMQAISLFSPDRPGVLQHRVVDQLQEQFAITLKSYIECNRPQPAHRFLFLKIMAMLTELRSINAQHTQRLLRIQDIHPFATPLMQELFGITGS
In short: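 Agonist mode qHTS: PXR-Luc HepG2 cells plated 5 hr before DMSO-dissolved compounds were pinned in, cultured 24 hr at 37 C, 5% CO2; ONE-Glo luminescence readout.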

[6] = biological target: Cytochrome P450 2C19 (Homo sapiens) (UniProt P33261); assay: Cytochrome P450 Family 2 Subfamily C Member 19 (CYP2C19) small molecule antagonists: luciferase reporter qHTS assay (AID 1671197); also: nearly all actives have a fitted effect of over 65% in size; also: potency is read from the fitted curve at half-maximal effect
Sequence of Cytochrome P450 2C19 (Homo sapiens) (P33261 whole entry, looked up): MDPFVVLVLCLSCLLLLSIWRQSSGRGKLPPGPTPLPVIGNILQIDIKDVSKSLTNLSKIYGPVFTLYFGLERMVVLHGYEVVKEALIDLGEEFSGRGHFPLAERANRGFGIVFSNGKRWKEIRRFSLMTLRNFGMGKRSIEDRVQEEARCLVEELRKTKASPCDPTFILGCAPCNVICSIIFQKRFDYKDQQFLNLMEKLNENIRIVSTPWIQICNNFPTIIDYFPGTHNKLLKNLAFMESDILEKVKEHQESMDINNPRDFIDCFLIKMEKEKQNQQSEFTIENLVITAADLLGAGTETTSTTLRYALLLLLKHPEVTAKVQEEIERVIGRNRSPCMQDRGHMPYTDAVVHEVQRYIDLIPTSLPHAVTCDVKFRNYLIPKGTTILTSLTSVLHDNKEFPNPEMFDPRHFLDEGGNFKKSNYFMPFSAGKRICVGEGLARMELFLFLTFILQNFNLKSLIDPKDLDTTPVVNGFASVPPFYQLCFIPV
In short: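 P450-Glo CYP2C19 system: enzyme-substrate mix with compound 10 min at room temperature, then NADPH regeneration solution, 1 h at 37C. Proluciferin-to-luciferin conversion detected by luminescence after 20 min with detection reagent; ketoconazole as positive control.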

[7] = biological target: Cytochrome P450 2C9 (Homo sapiens) (UniProt P11712); assay: Cytochrome P450 Family 2 Subfamily C Member 9 (CYP2C9) small molecule antagonists: luciferase reporter qHTS assay (AID 1671198); also: nearly all actives have a fitted effect of over 50% in size; also: potency is read from the fitted curve at half-maximal effect
Sequence of Cytochrome P450 2C9 (Homo sapiens) (P11712 whole entry, looked up): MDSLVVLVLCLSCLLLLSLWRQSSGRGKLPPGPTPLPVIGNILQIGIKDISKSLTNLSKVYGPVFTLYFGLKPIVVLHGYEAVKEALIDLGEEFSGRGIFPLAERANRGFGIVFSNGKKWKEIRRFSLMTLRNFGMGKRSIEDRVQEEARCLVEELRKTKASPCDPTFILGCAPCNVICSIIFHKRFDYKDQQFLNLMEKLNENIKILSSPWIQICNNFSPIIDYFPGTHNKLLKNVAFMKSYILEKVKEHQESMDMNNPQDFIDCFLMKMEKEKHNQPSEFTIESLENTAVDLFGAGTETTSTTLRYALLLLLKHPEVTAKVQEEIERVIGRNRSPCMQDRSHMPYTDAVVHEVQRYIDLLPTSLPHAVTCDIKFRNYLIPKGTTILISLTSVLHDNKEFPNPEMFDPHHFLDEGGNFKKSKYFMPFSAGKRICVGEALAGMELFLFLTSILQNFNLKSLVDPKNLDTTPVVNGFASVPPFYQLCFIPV
In short: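 P450-Glo proluciferin substrate with CYP2C9 enzyme; 10 min RT preincubation, then NADPH regeneration 1 h at 37C; luciferin detection reagent 20 min RT, luminescence in relative luminescence units.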

[8] = biological target: Cytochrome P450 1A2 (Homo sapiens) (UniProt P05177); assay: Cytochrome P450 Family 1 Subfamily A Member 2 (CYP1A2) small molecule antagonists: luciferase reporter qHTS assay (AID 1671199); also: nearly all actives have a fitted effect of over 50% in size; also: potency is read from the fitted curve at half-maximal effect
Sequence of Cytochrome P450 1A2 (Homo sapiens) (P05177 whole entry, looked up): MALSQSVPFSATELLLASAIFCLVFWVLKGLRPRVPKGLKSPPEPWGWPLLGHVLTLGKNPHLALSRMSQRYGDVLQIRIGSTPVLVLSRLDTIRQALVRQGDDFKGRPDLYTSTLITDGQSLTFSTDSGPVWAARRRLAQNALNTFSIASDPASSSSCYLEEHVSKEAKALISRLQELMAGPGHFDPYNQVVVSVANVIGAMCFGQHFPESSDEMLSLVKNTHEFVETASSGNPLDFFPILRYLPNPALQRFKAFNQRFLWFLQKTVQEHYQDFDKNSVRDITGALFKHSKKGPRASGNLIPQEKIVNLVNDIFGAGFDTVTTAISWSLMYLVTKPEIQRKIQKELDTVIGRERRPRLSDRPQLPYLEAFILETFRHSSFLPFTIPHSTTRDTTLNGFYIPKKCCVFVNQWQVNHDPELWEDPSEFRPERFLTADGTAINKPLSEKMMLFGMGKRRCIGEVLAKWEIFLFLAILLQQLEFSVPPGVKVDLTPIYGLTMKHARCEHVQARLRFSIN
In short: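 Inhibition of CYP1A2 conversion of proluciferin to luciferin, detected by luminescence. Reaction run 1 h at room temperature with NADPH regeneration after brief compound preincubation.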

[9] = biological target: Voltage-gated inwardly rectifying potassium channel KCNH2 (Homo sapiens) (UniProt Q12809); assay: Human Ether-a-go-go-Related Gene (hERG) channel small molecule antagonists: fluorescence cell-based qHTS assay (AID 1671200); also: nearly all actives have a fitted effect of over 50% in size; also: potency is read from the fitted curve at half-maximal effect
Sequence of Voltage-gated inwardly rectifying potassium channel KCNH2 (Homo sapiens) (Q12809 whole entry, looked up): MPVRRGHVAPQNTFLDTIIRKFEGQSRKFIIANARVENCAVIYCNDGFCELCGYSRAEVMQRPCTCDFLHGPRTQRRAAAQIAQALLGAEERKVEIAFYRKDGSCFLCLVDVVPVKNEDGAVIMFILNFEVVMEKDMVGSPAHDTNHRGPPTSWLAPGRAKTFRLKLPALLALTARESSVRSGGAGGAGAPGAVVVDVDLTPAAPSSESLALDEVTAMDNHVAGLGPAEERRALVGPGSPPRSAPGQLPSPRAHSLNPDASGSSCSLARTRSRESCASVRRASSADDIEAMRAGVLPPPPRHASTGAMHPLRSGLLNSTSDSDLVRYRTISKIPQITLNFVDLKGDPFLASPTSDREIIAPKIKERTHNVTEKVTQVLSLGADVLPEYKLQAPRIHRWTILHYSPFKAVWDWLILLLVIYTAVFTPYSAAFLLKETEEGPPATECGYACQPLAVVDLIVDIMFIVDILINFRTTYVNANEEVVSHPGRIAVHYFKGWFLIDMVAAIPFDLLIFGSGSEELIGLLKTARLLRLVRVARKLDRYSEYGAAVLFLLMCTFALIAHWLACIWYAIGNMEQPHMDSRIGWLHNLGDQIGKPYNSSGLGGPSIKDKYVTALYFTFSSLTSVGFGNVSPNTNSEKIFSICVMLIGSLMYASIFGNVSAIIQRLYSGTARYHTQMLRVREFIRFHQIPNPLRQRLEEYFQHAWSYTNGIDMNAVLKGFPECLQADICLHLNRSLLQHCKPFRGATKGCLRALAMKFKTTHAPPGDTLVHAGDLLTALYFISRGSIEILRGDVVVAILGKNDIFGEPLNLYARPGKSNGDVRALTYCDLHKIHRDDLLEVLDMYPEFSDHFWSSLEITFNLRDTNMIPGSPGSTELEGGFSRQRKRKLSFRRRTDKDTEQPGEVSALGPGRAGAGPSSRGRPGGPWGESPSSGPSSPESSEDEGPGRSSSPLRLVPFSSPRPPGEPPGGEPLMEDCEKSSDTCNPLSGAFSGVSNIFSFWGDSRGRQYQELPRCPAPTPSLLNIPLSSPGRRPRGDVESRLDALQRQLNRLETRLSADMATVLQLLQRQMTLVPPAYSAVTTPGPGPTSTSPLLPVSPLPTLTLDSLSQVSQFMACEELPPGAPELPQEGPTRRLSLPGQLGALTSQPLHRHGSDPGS
In short: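 hERG-U2OS cells plated overnight at 37 C, loaded with FluxOR II dye 1 h at RT in dark; after 10 min, thallium stimulus added. Fluorescence (480/540 nm) read kinetically for 2 min at 1 s intervals.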

[10] = Caspase-3/7 induction in CHO-K1 cells by small molecules, qHTS assay (AID 1346980); also: nearly all actives have a fitted effect of over 15% in size
In short: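 Wild-type CHO-K1 cells exposed to compounds for 17hr at 37 C, 5% CO2. Caspase-3/7 activity then measured by Caspase-Glo 3/7 luminescence after 30min at room temperature.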

[11] = biological target: Nuclear receptor subfamily 1 group I member 2 (Rattus norvegicus) (UniProt Q9R1A7); assay: Rat pregnane X receptor (rPXR) activation by small molecules, qHTS assay (AID 1346983); details: rPXR luciferase reporter cells, One-Glo luminescence, 24 h; max activation: hits give high values; also: nearly all actives have a fitted effect of over 20% in size
Sequence of Nuclear receptor subfamily 1 group I member 2 (Rattus norvegicus) (Q9R1A7 whole entry, looked up): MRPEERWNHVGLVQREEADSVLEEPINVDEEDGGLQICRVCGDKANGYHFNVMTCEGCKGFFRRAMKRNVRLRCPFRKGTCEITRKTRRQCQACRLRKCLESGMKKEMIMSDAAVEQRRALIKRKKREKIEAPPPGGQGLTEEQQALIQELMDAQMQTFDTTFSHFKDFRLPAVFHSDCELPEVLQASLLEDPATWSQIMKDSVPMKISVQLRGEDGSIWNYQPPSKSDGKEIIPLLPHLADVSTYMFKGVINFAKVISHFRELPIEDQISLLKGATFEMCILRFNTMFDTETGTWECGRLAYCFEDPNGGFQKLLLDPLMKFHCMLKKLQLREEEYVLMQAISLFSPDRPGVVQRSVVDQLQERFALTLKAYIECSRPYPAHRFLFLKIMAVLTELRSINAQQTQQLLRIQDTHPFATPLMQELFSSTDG
In short: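 Cell-based rPXR activation assay: rPXR cells, 2,000 per well, rested 5hr at 37 C, then exposed to compounds in DMSO for 24 hr at 37 C. Luciferase activity read by One-Glo luminescence after 30 min at room temperature.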

[12] = biological target: Nuclear receptor subfamily 1 group I member 2 (Homo sapiens) (UniProt O75469); assay: CYP3A4 induction through human pregnane X receptor (PXR) by small molecules, qHTS assay (AID 1346984); also: nearly all actives have a fitted effect of over 40% in size
In short: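 Steps: seed DPX-2 cells, 5 hr at 37C; pin-transfer compounds; 24 hr at 37C; add Luciferin-IPA (3uM final), 3 hr at 37C; add One-Glo, 30 min RT; read luminescence.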

[13] = biological target: Nuclear receptor subfamily 1 group I member 2 (Homo sapiens) (UniProt O75469); assay: Human pregnane X receptor (PXR) activation by small molecules, qHTS assay (AID 1346985); also: nearly all actives have a fitted effect of over 40% in size
In short: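 DPX-2 cells (HepG2 co-transfected with a PXR response element and a CYP3A4-promoter luciferase construct) were seeded at 2,000 per well, rested 5 hr at 37C, then exposed to DMSO-dissolved compounds for 24 hr. Activation was read as luciferase luminescence.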

[14] = biological target: Cytochrome P450 3A4 (Homo sapiens) (UniProt P08684); assay: Cytochrome P450 Family 3 Subfamily A Member 4 (CYP3A4) small molecule antagonists: luciferase reporter qHTS assay (AID 1671201); also: nearly all actives have a fitted effect of over 50% in size; also: potency is read from the fitted curve at half-maximal effect
Sequence of Cytochrome P450 3A4 (Homo sapiens) (P08684 whole entry, looked up): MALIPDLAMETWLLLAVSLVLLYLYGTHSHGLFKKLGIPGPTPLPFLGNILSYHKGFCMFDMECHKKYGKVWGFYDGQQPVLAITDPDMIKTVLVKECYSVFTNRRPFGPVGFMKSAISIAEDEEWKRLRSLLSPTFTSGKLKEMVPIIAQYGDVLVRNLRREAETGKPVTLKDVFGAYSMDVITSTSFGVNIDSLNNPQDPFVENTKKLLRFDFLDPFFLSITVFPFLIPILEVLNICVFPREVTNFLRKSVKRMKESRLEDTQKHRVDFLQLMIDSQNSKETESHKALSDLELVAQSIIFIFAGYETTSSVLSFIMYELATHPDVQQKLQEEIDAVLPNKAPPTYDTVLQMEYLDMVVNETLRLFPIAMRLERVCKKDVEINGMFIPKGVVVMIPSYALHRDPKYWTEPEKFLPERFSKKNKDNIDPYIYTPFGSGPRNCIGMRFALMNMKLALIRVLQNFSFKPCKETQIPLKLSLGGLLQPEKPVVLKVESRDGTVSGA
In short: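 P450-Glo CYP3A4 luminescent assay: compounds preincubated 10 min at room temperature with enzyme and proluciferin substrate, NADPH regeneration added, 1 h room-temperature reaction, stopped with luciferin detection reagent; luminescence read after 20 min. Ketoconazole positive control.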

[15] = biological target: Cytochrome P450 2D6 (Homo sapiens) (UniProt P10635); assay: Cytochrome P450 Family 2 Subfamily D Member 6 (CYP2D6) small molecule antagonists: luciferase reporter qHTS assay (AID 1671196); also: nearly all actives have a fitted effect of over 50% in size; also: potency is read from the fitted curve at half-maximal effect
Sequence of Cytochrome P450 2D6 (Homo sapiens) (P10635 whole entry, looked up): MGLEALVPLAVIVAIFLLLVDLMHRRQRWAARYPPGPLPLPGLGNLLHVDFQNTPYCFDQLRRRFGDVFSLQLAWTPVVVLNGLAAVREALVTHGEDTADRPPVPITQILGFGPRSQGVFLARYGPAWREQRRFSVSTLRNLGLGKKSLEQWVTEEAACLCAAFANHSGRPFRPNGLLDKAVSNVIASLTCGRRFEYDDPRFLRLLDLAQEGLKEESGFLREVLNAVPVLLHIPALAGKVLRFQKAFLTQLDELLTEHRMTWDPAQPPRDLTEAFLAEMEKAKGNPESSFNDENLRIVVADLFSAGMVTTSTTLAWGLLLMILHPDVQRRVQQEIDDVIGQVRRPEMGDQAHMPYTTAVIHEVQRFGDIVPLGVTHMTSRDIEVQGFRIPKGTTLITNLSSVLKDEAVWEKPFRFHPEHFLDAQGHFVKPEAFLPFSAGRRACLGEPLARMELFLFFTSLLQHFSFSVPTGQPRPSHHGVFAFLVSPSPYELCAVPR
In short: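 P450-Glo format: CYP2D6 converts a proluciferin substrate to luciferin in an NADPH-driven reaction lasting 1 h at room temperature. Light output, proportional to CYP2D6 activity, reflects interference by test chemicals.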
% is scaled to controls: 0 for no effect and ±100 for the full control effect.

CCNS(=O)(=O)c1ccc(C)cc1
active: Potency [6] 20.6 µM | Potency [8] 41.1 µM
inactive: Potency [1] | outcome [2] | Potency [3] | Potency [4] | Potency [5] | Potency [7] | Potency [9]

O=[N+]([O-])c1ccc(/C=N\O)o1
inactive: Potency [1] | outcome [2] | outcome [10] | Potency [4] | max activation [11] -2.63% | Potency [12] | Potency [13] | Potency [6] | Potency [7] | Potency [9] | Potency [14]
active: Potency [8] 27.5 µM

CCOC(=O)COc1cc(-n2ncc(C(F)(F)F)c(C)c2=O)c(F)cc1Cl
active: Potency [6] 35.6 µM | Potency [7] 31.7 µM | Potency [8] 35.6 µM | Potency [9] 43.6 µM
inactive: Potency [1] | outcome [2] | Potency [3] | Potency [4]

O=C(O)c1cn(C2CC2)c2cc(N3CCNCC3)c(F)cc2c1=O
inactive: Potency [1] | Potency [3] | outcome [10] | Potency [4] | max activation [11] -1.42%

CC(=O)O[C@@]12CO[C@@H]1C[C@H](O)[C@@]1(C)C(=O)[C@H](O)C3=C(C)[C@@H](OC(=O)[C@H](O)[C@@H](NC(=O)OC(C)(C)C)c4ccccc4)C[C@@](O)([C@@H](OC(=O)c4ccccc4)[C@H]21)C3(C)C
active: Potency [3] 11.9 µM | Potency [15] 38.9 µM
inactive: Potency [1] | outcome [10] | Potency [5] | Potency [12] | Potency [6] | Potency [7] | Potency [8] | Potency [9]

CCC1C(=O)OCC1Cc1cncn1C (centres undefined)
active: Potency [14] 11 µM
inactive: Potency [1] | outcome [2] | outcome [10] | Potency [4] | Potency [5] | max activation [11] -2.44% | Potency [12] | Potency [15] | Potency [6] | Potency [8] | Potency [9]

CCCc1nn(C)c2c(=O)[nH]c(-c3cc(S(=O)(=O)N4CCN(C)CC4)ccc3OCC)nc12
active: Potency [7] 30.9 µM
inactive: Potency [1] | outcome [2] | Potency [3] | Potency [4] | Potency [15] | Potency [6] | Potency [8]

Source: PubChem BioAssay (Tox21)
